Results as given in ChEMBL document CHEMBL3988442, “University of Dundee, Small-Polar-MMV Screening Library” (2021).

Legend:
[1] = target: T1, Aspartate--tRNA(Asp/Asn) ligase (Mycobacterium tuberculosis (strain ATCC 25618 / H37Rv)) (UniProt P9WFW3); experiment: Assay for Asp RNA synthetase-1 from Mycobacterium tuberculosis; type: functional; parameters: scale not given: direction of the effect not stated beside the values; conditions: 30 µM; further: in the data most compounds retested in dose-response had high values
T1 sequence (whole entry): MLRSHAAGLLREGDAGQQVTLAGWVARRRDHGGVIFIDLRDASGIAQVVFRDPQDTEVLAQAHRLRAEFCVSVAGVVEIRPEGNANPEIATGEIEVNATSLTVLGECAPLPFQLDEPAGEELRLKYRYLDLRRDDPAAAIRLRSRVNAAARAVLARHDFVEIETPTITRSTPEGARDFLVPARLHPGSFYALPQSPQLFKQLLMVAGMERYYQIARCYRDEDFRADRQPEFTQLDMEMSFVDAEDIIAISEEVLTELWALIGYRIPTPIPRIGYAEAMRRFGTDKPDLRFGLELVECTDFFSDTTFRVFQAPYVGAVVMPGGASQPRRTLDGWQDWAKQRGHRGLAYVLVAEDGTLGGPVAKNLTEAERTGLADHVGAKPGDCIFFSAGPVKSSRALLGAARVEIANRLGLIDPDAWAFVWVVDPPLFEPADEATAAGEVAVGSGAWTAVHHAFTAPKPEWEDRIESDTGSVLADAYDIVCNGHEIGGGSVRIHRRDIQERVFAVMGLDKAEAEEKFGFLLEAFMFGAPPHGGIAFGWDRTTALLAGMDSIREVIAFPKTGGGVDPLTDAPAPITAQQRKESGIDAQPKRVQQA

[2] = target: Shiga toxin 2 (Escherichia coli O157:H7) (UniProt P09385+P09386); experiment: E. coli 0.157:H7 Shiga Toxin SOP - stx2 screening assay; type: functional; parameters: scale not given: direction of the effect not stated beside the values; conditions: 30 µM

Row | Structure (SMILES) | Percent Effect [1] | Percent Effect [2]
1 | CC(C)CC(=O)N1CC[C@@H]2[C@H](CC1)N(S(C)(=O)=O)CCS2(=O)=O | -2.04% | -14.8%
2 | CC(c1ccco1)N(C)Cc1nc2c(cnn2C)c(=O)[nH]1 (stereo not given) | -2.56% | -9.3%
3 | COc1cc2nc(C)n(CC(=O)O)c(=O)c2cc1OC | 1.68% | -6.96%
4 | CC(C)C1CN(C(=O)c2nccnc2N)CCS1 (stereo not given) | 13% | -15.2%
5 | NC(=O)NCC(=O)N1C[C@H]2CC[C@@H]1CN(Cc1ccccc1)C2 | 15.6% | -8.55%
6 | O=C(c1ccc(Cl)cc1)N1CCCn2nnc(Cn3cccn3)c2C1 | -1.14% | -4.47%
7 | CCn1cc(NC(=O)NCc2ccc(CN3CCOCC3)cc2)cn1 | 3.24% | -35.1%
8 | Cc1cc(CN(C)C(=O)c2ccc(C(F)(F)F)nc2)no1 | -0.926% | -2.99%
9 | NC(=O)CN1CCC(NC(=O)c2ccn(-c3cccc(F)c3)n2)CC1 | 2.51% | -20%
10 | c1ccc2oc(CCCN3CCCC3Cn3cncn3)nc2c1 (stereo not given) | -1.22% | 7.93%
11 | Cn1ccc(-c2cc(C(=O)N3CCOCC3)c3ccccn23)n1 | 3.13% | -17.8%
12 | COC(=O)N1CCCN(C(=O)NCc2ccc(Cl)s2)CC1 | 5.28% | -16.1%
13 | O=C(c1cccnc1)N1C[C@@H]2CC[C@H](C1)N(Cc1cccc(Cl)c1F)C2 | 9.03% | -10.5%
14 | CCn1ccnc1CN1CCC(CNC(=O)c2ccc(C)nc2)C1 (stereo not given) | -0.565% | -34.1%
15 | Cc1nc(C)n(CC2CCCCN2Cc2nnc(C3CC3)o2)n1 (stereo not given) | 1.18% | -4.29%
16 | O=C(c1cnccn1)N1C[C@@H]2CC[C@H](C1)N(C(=O)Cc1ccsc1)C2 | -3.45% | -38.6%
17 | O=C(NCCCO)C1CC(=O)N(c2n[nH]c3cccc(F)c23)C1 (stereo not given) | 0.29% | -34.7%
18 | CC(C)n1ccc(-c2cc(C(=O)N3CCCC3)c3ccccn23)n1 | 2.64% | -41.4%
19 | COCC(NC(=O)c1cc[nH]n1)c1cccc(C(F)(F)F)c1 (stereo not given) | -7.45% | -7.89%
20 | CC1=Nc2c(c(=O)[nH]n2C2CCCC2)C(c2cccc(O)c2)S1 (stereo not given) | 0.174% | 10.3%
21 | NC(=O)c1cccc(CC2CCN(C(=O)CCCN3CCOCC3)C2)c1 (stereo not given) | 6.21% | -6.5%
22 | Cc1cnccc1CN1C[C@@H](O)[C@H](Oc2ccccc2)C1 | 0.283% | -4.47%
23 | O=C(CC1CN(Cc2ccccc2)CCO1)Nc1ccccc1F (stereo not given) | -4.94% | -0.0564%
24 | COCCN1CCCC1c1nccnc1Nc1nc(C)cs1 (stereo not given) | -3.52% | 0.955%
25 | Cc1nc(C)n(CC2CCCN(CCCOc3ccccc3)C2)n1 (stereo not given) | 0.568% | 8.48%

Row | Structure (SMILES) | Percent Effect [1] | Percent Effect [2]
26 | Cc1nn(C)c(C)c1C1COCCN1C(=O)c1n[nH]c2ccccc12 (stereo not given) | -1.46% | -15.4%
27 | CN1CCN(CC2CC2)C(=O)c2cnc(N3CCCC3)nc21 | -0.103% | -25.1%
28 | CC(C)c1cc2c(O)nc(CSCC(=O)O)nc2s1 | -0.29% | -12.1%
29 | COc1nn(C)c2c1CCCN(C(=O)c1cc[nH]n1)C2 | 0.229% | -2.49%
30 | Cn1c(CN2CCOCC2)nnc1C1CCN(C(=O)C2CCCC2)CC1 | 1.73% | -33.5%
31 | CCOc1ccc(CC(CNC(=O)c2occc2C)C(N)=O)cc1 (stereo not given) | 2.25% | 23.6%
32 | Cc1ccc([C@@H]2CN(S(=O)(=O)N(C)C)C[C@H]2N(C)C)cc1 | 2.81% | 5.3%
33 | Cc1cc2c(cc1C(=O)N1CC[C@H](CO)[C@@H](O)C1)OCCO2 | -0.915% | 8.21%
34 | COc1ccc(CN2CCn3cc(CN4CCN(C)CC4)nc3C2)cc1 | -1.67% | 10.3%
35 | O=C(c1cscn1)N1CCC2(CCN(Cc3cccs3)CC2)C1 | -4.17% | -7.4%
36 | COc1ccc2c(c1)C1(CCN(Cc3ccncc3)CC1)N(C)CC2 | 2.26% | -1.38%
37 | O=C1OC2(CCNCC2)CN1CC(=O)N1CCCC1c1ccco1 (stereo not given) | -0.636% | -9.63%
38 | CO[C@@H]1CCN(Cc2cnn(C)c2)[C@@H]2CN(Cc3ccco3)C[C@@H]21 | -4.07% | -22%
39 | Cc1noc(C2CCN(C(=O)c3ccc(NC4CC4)nc3)CC2)n1 | 1.21% | -7.73%
40 | CCOC(=O)CCCNC(=O)CN1CCN(c2ncccn2)CC1 | 6.48% | -56.7%
41 | c1ccc(-n2ncc(CNCC3CCCN3c3cccnn3)n2)cc1 (stereo not given) | 4.5% | 8.59%
42 | COc1cccc(CNc2nc(O)cc(C3CC(=O)N(C)C3)n2)c1 (stereo not given) | 4.42% | 12.2%
43 | CC(C)NC(=O)Nc1ccc(CS(=O)(=O)C(C)(C)C)cc1 | 0.689% | 0.4%
44 | O=C(NCCOc1cccc(Cl)c1)C1CC(=O)N(CC2CC2)C1 (stereo not given) | 0% | -10.5%
45 | Cc1nc(C)c(C(=O)N2CCC(Nc3cccnc3)CC2)s1 | 16.8% | -45.8%
46 | CC(O)CN1CCN(Cc2cccc(C(=O)N(C)C)c2)CC1 (stereo not given) | -6.5% | -1.9%
47 | CC(C)(C)c1cnc(CN2CCCC2Cn2cccn2)o1 (stereo not given) | -3.34% | 0.322%
48 | Cc1cc(CN(C)C(=O)NC2CCS(=O)(=O)C2)no1 (stereo not given) | -1.18% | 14.9%
49 | Cc1cnn(CC2CCCN2C(=O)c2nccc3ccccc23)c1 (stereo not given) | 3.06% | 28%
50 | COc1cc(C)nc(N2CCN(C(=O)CCc3cscn3)CC2)n1 | -2.13% | -10.1%
